Source: PubChem BioAssay
ssDAF-12 act – S. stercoralis DAF-12 nuclear receptor activators, primary screen, cell-based, luminescence, HEK293, GRIP1 co-expression, lit1-tk-luc; actives 1% (n = 370,000); activation, % at 6.8 µM; AID 652126, 2013; HEK293 ssDAF-12/GRIP1 lit1-tk-luc reporter; % of 3 µM dafachronic acid response; Nuclear hormone receptor DAF-12 (Strongyloides stercoralis);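 active = activation above the mean over all tested compounds plus 3 SD, cut at about 0.9% in these data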
hgDAF12 agonist – H. glycines DAF-12 receptor agonists, primary screen, cell-based, luminescence, HEK293, GAL4 fusion, UAS-luciferase; Nuclear hormone receptor DAF-12 (Heterodera glycines), GAL4 fusion; actives 1.8% (n = 370,000); AID 687014, 2013; activation, % at 6.8 µM; HEK293 GAL4-hgDAF12 UAS-luciferase reporter, agonist luminescence; normalized to butyrate control;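 active = activation above a cutoff set at the mean of all screened compounds plus 3 SD, cut at about 10% in these data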
DAX1 inh-1 – DAX1 (NR0B1) inhibitors on StAR promoter, primary screen, cell-based, luminescence, SF-1 (NR5A1), full-length DAX-1; actives 1.1% (n = 370,000); HEK293T StAR-luciferase reporter, SF-1/DAX-1 repression relief; inhibition, % at 6.8 µM;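 active = inhibition above the mean over all tested compounds plus 3 SD, cut at about 3.6% in these data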;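 also: higher inhibition means more luminescence from relief of DAX-1 repression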
hcDAF-12 act – H. contortus DAF-12 nuclear receptor activators, primary screen, cell-based, luminescence, HEK293, lit1-tk-luc reporter; HEK293 hcDAF-12 lit1-tk-luc reporter; 0% DMSO, 100% Δ7-dafachronic acid; activation, % at 6.8 µM; actives 1.4% (n = 370,000);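 active = activation above the mean of all tested compounds plus 3 SD, cut at about 5.5% in these data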
DAX1 inh-2 – DAX1 (NR0B1) inhibitors, primary screen, cell-based, HEK293, Gal4-DAX1, luciferase luminescence; Nuclear receptor subfamily 0 group B member 1 (Homo sapiens), P51843; HEK293 Gal4-DAX1 luciferase reporter; inhibition, % at 6.75 µM; actives 0.99% (n = 340,000);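 active = inhibition above the mean over all tested compounds plus 3 SD, cut at about 4.2% in these data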;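 also: inhibition shows as a rise in luminescence from relieved DAX1 repression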
Target sequence (P51843 207-470 limits assumed): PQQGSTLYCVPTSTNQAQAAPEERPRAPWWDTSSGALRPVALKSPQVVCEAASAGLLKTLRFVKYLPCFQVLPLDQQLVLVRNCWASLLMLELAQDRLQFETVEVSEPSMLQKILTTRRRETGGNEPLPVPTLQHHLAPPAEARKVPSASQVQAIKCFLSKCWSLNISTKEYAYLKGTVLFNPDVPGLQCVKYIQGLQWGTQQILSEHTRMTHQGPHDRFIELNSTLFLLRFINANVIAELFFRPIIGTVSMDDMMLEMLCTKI
FXN GAA850 act – FXN promoter activators, primary screen, cell-based, luciferase luminescence, HEK293 lucGAA850; AID 540364, 2011; actives 0.56% (n = 360,000); HEK293 lucGAA850 FXN promoter luciferase reporter, 24 h; percent of 10 µM SAHA response; activation, % at 6 µM;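 active = activation above the average of all compounds screened plus 3 SD, cutoff fixed separately per campaign, cut at about 7.5% in these data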
Each line names hits and unclear results; the compound was inactive in the other large screens. A selection: hits, their analogues and other compounds. The true share with any hit is near 4.5%.

COc1cccc(/C=C2\SC(=O)N(CCC(=O)NNC(=O)c3ccccc3Cl)C2=O)c1	none
CCOC(=O)Cc1nc2ccccc2[nH]1	none
Cn1c(NC(=O)C[n+]2cc(-c3ccc(F)cc3)n3c2CCC3)cc(=O)n(C)c1=O	none
COC(=O)C1CN(C(=O)c2ccc(OC(F)F)cc2)c2ccccc2O1 (stereo unspecified)	DAX1 inh-2 4.3
CCc1ccc(/C=N/NC(=O)c2ccccn2)cc1	hgDAF12 agonist 11
O=C(Nc1ccc(Cl)cc1)C1CCCN1S(=O)(=O)c1cccnc1 (stereo unspecified)	none (no result: DAX1 inh-2, FXN GAA850 act)
Cc1ccc(CNS(=O)(=O)c2ccc(CN3C(=O)c4cccnc4C3=O)cc2)o1	none
c1ccc2sc(N3CCOCC3)nc2c1	none
CSc1nnc2c3ccccc3c3ccccc3c2n1	ssDAF-12 act 1.2
COc1cccc(NC(=O)C(=O)NCCCN2CCCC2=O)c1	DAX1 inh-1 3.8
COc1ccc(Cc2nc(-c3cccs3)no2)cc1	hgDAF12 agonist 11
O=Cc1ccc(OCc2ccc3c(c2)OCO3)cc1	hgDAF12 agonist 11
O=C(COc1ccccc1)Nc1nccs1	none
Oc1ccc2ccccc2c1N=Nc1ccccc1F	hcDAF-12 act 6.4
Cc1ccccc1NC(=O)c1c(F)c(F)c(F)c(F)c1F	none
CCCCS(=O)(=O)N1CCCc2nc(CC)c(CC)cc21	none (no result: DAX1 inh-2, FXN GAA850 act)
COCCCNC(=O)c1oc2ccc(S(=O)(=O)N3CCOCC3)cc2c1C	DAX1 inh-2 4.9
NC(=O)c1ccccc1NC(=O)Nc1cccc(Cl)c1	none
COc1ccccc1NC(=O)OCCCN1CCC2(CCC(C)CC2)C1=O (stereo unspecified)	none (no result: DAX1 inh-2, FXN GAA850 act)
CC1=N/C(=C\c2ccc(OC(C)C)cc2)C(=O)N1c1ccc(C(=O)O)cc1	ssDAF-12 act 1.9
COc1ccc(/C(C#N)=C/c2ccccn2)cc1	hgDAF12 agonist 12
O=C(NCc1ccc(F)cc1)c1cc2ccccn2n1	none
O=[N+]([O-])c1ccc(N2CCN(c3ccccc3Cl)CC2)cn1	none
Cc1cnc(NC(=O)c2cccs2)s1	hgDAF12 agonist 12, hcDAF-12 act 6.2
N#CC1=C(N)N(c2ccc(F)cc2)C2=C(C1c1ccc(O)cc1)S(=O)(=O)CC2 (stereo unspecified)	none
COc1cccc(/C=N/Nc2ccc(Cl)nn2)c1OC	DAX1 inh-2 5.6
O=C(C[C@H]1C[C@H](C(=O)N2CCOCC2)[C@@]2(CCC3CCCC3)c3[nH]c4cc(-c5ccco5)ccc4c3CCN2C1=O)NCCN1CCOCC1	DAX1 inh-1 3.7
O=C(N/N=C/c1cccs1)c1ccc2ncccc2c1	none
O=C(c1ccc([N+](=O)[O-])cc1[N+](=O)[O-])N1CCc2ccccc21	none
Cc1ccc(C(=O)N/N=C2\CC3CC=CC23)c(C)c1 (stereo unspecified)	DAX1 inh-2 5.7
CC(C)c1nc2ccccc2n1CC(O)COC1CCCCC1 (stereo unspecified)	DAX1 inh-2 6.6
CC1CCCC(NCC(=O)Nc2ccc(C(N)=O)cc2)C1C (stereo unspecified)	ssDAF-12 act 1.7
COc1ccc(C2CC(c3ccc(Cl)cc3)=NN2C(C)=O)cc1 (stereo unspecified)	none
O=C(OCc1cn(Cc2ccc(Cl)cc2)nn1)N1CCCC1	none (no result: DAX1 inh-2, FXN GAA850 act)
Cc1ccccc1-c1cccc(CN2CCN(C)C(CCO)C2)c1 (stereo unspecified)	DAX1 inh-2 4.6
Cc1csc(Sc2ccc(C(=O)OCC(=O)Nc3ccc(F)cc3[N+](=O)[O-])cc2[N+](=O)[O-])n1	DAX1 inh-2 6.5
COc1cc(/C=C/CO)ccc1O[C@@H]1O[C@H](CO)[C@@H](O)[C@H](O)[C@H]1O	DAX1 inh-2 4.7
CCCCNC(=O)C(NC(=O)c1ccc(C(F)(F)F)cc1)C(=O)c1ccccc1 (stereo unspecified)	ssDAF-12 act 2.4 (no result: DAX1 inh-2, FXN GAA850 act)
O=C(OCc1ccccc1)/C(=C/c1cccc2ccccc12)NC(=O)c1ccccc1	none
C=CCN(CC=C)C(=O)CN1C(=O)NC(Cc2c[nH]c3ccccc23)C1=O (stereo unspecified)	none
COc1ccc(S(=O)(=O)NCc2cccnc2)cc1C(=O)Nc1ccccc1	none
Cc1cc2nc(-c3ccccc3)c(Cc3ccsc3)n2c(C)c1Br	ssDAF-12 act 2.0 (no result: DAX1 inh-2, FXN GAA850 act)
COc1ccc(C2N(c3ccc(C)cc3)CCN2c2ccc(C)cc2)cc1O	DAX1 inh-2 4.9
CN(NC1OC(=O)c2ccccc21)c1ccccc1[N+](=O)[O-] (stereo unspecified)	DAX1 inh-2 8.0
COC(=O)C[C@H]1CC[C@H]2[C@@H](COc3ccc(NC(=O)Nc4ccccc4)cc3C(=O)N2C)O1	none (no result: DAX1 inh-2, FXN GAA850 act)
CCOC(=O)CSc1nc2sc3c(c2c(=O)n1-c1ccc(C)cc1)CCN(C)C3	hcDAF-12 act 6.1
COCC1CCCN(C(=O)c2ccc3oc(CCCc4ccccc4)nc3c2)C1 (stereo unspecified)	none
O=C(Nc1ccc2c(c1)OCO2)c1cnc2n(c1=O)CCS2	none
C[C@H]1COc2c3ccccc3nn21	none (no result: DAX1 inh-2, FXN GAA850 act)
NC(=S)N/N=C/c1c[nH]c2ccccc12	ssDAF-12 act 1.8
COC(=O)C[C@@H]1CC[C@H]2[C@H](COc3ccc(NC(=O)C4CCC4)cc3C(=O)N2C)O1	none (no result: DAX1 inh-2, FXN GAA850 act)
C=CCOC(=O)N[C@H](c1ccccc1)[C@H](C)/C=C/CC(=O)OC	none (no result: DAX1 inh-2, FXN GAA850 act)
Cc1ccccc1N(CC(=O)NC1CCCCC1)C(=O)CCCC(=O)Nc1ccccn1	DAX1 inh-2 5.0
COc1ccc(-n2c(C)cc(/C=C3\SC(=S)NC3=O)c2C)cc1	none
Cc1cccc2c(C(=O)O)c3cccc(C)c3nc12	ssDAF-12 act 1.3
Cc1ccc(NC(=O)c2ccc([N+](=O)[O-])cc2Cl)nc1	hgDAF12 agonist 11
O=C1NCCN1Cc1ccc(F)cc1	none
Cc1c(C)c2ccc(OCC(=O)Nc3cccnc3)c(C)c2oc1=O	DAX1 inh-1 3.7
